Laboratory results published in the supplement of paper PMC11732987, “Enantioselective OTUD7B fragment discovery through chemoproteomics screening and high-throughput optimisation” (Communications Chemistry, 2025).

What was measured:
Test in all cases: log2 ratio of Biotin-Ahx-Ub-VS probe labelling (fragment/DMSO); higher = less target engagement (more negative = stronger competition), active = hit call of the paper (q ≤ 0.05, log2 ratio ≤ -1)
Conditions in all cases: compound concentration: 200 uM; treatment time: 3 h
USP34 = USP34 (UniProt Q70CQ2)
Sequence of USP34 (Q70CQ2 whole entry, the tested form may be a part): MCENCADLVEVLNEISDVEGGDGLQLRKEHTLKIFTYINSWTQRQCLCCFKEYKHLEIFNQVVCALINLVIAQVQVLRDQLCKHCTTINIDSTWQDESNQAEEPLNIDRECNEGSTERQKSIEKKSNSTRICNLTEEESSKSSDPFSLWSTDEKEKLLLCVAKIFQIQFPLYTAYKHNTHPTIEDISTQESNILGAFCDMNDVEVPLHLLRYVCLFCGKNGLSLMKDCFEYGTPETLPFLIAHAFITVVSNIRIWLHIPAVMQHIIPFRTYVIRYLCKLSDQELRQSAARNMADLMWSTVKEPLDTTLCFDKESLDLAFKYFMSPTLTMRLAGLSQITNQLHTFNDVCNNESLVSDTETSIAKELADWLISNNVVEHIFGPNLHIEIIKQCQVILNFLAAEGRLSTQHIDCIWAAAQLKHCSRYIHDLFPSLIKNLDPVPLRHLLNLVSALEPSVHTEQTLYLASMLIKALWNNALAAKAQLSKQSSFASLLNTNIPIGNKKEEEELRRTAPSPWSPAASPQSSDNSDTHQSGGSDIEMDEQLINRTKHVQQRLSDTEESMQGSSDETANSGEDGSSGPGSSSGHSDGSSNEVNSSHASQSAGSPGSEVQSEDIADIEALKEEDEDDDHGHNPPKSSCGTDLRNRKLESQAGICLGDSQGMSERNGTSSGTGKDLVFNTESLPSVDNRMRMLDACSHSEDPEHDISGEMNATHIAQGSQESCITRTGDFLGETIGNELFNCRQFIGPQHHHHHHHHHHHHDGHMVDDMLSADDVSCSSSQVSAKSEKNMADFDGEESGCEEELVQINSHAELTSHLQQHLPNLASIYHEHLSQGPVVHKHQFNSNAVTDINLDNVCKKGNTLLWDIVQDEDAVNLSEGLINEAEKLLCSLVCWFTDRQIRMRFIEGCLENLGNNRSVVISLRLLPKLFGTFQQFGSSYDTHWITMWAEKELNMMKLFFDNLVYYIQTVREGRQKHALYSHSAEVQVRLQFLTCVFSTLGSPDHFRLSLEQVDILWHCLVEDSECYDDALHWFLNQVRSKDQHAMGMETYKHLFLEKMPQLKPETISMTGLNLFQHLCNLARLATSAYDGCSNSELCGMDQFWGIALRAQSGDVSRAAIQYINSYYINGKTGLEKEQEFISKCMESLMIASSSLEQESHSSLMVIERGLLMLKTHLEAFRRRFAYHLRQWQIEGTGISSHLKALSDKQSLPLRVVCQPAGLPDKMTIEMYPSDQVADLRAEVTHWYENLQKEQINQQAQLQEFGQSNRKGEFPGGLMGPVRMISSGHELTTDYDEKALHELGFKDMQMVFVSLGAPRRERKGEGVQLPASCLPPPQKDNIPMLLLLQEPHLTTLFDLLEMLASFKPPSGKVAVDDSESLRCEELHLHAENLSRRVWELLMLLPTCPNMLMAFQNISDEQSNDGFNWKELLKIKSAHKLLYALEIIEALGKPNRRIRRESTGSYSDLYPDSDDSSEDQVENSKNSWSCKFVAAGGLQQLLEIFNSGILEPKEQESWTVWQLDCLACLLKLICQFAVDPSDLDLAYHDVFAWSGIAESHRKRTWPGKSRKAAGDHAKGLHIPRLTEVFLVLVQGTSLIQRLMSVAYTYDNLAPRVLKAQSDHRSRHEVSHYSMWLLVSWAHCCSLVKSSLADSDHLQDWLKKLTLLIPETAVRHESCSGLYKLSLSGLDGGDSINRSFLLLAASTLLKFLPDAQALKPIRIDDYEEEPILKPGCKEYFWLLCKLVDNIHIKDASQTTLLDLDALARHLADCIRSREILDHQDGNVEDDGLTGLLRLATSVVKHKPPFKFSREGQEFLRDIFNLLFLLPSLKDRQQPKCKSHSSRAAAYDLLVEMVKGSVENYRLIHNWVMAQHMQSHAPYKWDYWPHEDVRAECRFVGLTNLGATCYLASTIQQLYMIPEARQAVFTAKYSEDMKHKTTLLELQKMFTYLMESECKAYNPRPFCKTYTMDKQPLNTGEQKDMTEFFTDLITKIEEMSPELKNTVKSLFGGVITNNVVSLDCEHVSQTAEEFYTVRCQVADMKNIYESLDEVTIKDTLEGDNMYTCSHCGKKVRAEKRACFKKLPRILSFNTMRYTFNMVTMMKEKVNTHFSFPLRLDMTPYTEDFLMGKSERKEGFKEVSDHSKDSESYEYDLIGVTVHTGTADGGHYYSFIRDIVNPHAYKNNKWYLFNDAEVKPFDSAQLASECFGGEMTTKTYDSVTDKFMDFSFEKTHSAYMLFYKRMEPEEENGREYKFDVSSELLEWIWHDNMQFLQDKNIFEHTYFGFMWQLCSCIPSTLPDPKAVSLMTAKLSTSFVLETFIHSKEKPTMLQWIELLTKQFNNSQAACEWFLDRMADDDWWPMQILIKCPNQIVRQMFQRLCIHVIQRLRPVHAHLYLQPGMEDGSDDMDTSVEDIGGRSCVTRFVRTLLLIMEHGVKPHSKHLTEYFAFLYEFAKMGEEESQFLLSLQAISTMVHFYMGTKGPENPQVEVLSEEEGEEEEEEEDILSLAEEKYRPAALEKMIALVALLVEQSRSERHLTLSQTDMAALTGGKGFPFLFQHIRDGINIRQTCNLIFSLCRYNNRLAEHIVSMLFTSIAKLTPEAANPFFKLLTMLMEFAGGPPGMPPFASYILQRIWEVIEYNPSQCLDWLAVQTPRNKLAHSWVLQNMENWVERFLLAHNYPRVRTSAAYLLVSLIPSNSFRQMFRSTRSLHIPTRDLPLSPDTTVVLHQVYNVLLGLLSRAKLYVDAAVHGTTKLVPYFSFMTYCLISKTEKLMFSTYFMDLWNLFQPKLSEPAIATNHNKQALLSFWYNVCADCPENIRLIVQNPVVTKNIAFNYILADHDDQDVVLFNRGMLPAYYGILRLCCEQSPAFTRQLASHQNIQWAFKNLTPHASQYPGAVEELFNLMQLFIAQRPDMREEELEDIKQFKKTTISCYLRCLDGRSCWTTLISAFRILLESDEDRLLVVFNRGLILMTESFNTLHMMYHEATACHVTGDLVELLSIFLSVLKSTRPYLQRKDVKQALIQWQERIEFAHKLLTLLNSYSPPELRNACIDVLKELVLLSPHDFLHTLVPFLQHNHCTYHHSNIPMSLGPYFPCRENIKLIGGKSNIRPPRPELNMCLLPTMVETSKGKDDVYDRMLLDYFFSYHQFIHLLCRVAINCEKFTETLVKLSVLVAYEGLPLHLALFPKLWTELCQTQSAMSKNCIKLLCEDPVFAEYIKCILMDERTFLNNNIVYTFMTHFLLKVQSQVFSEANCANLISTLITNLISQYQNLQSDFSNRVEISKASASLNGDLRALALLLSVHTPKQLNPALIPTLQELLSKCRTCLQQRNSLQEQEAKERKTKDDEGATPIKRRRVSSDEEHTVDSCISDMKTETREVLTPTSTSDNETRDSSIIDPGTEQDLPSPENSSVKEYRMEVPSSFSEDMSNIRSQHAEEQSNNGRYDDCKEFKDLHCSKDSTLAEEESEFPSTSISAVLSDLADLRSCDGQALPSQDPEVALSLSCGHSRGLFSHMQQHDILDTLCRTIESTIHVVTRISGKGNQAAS
In short: (§1)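 Average log2 ratios of fragment over vehicle were obtained by unpaired t-test from global-median-normalised Spectronaut label-free quantities. Proteins with ≥2 unique peptides were included. HEK293T lysate (495 µg per sample) was treated in triplicate with fragment at 200 µM or vehicle for 3 h, then with Biotin-Ahx-Ub-VS at 0.5 µM final for 1 h, and labelled DUBs were NeutrAvidin-enriched and run by diaPASEF LC-MS/MS.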

USP36 = target: T1, USP36 (UniProt Q9P275)
T1 sequence (whole entry): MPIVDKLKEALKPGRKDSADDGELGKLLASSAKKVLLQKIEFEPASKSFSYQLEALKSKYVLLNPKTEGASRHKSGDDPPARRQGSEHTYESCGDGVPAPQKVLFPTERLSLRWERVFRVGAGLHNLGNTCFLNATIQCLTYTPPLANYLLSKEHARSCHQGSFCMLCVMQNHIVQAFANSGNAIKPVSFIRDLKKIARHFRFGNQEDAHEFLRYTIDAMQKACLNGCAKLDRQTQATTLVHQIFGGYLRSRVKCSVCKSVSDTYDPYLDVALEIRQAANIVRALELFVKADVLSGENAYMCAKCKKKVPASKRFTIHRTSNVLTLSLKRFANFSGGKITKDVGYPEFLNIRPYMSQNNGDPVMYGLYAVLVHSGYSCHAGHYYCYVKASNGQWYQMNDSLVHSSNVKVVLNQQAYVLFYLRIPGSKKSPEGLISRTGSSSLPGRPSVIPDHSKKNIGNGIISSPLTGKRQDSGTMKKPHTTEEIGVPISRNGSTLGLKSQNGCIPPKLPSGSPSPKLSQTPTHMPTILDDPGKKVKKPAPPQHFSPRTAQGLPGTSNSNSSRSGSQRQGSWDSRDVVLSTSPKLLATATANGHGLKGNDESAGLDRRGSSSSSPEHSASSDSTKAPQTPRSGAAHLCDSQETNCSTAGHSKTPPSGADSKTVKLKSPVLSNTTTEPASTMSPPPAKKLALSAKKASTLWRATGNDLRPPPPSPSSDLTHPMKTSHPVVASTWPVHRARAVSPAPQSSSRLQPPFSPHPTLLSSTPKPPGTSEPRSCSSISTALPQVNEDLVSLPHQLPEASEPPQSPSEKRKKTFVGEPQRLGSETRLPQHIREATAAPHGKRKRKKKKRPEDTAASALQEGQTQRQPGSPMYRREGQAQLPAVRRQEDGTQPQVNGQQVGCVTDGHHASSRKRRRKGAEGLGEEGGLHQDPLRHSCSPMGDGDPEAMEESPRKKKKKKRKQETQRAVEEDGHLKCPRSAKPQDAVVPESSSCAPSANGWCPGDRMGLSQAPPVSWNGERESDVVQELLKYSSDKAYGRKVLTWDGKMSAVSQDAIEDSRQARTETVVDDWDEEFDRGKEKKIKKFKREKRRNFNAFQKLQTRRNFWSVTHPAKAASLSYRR
In short: as §1

USP38 = target: T2, USP38 (UniProt Q8NB14)
T2 sequence (whole entry): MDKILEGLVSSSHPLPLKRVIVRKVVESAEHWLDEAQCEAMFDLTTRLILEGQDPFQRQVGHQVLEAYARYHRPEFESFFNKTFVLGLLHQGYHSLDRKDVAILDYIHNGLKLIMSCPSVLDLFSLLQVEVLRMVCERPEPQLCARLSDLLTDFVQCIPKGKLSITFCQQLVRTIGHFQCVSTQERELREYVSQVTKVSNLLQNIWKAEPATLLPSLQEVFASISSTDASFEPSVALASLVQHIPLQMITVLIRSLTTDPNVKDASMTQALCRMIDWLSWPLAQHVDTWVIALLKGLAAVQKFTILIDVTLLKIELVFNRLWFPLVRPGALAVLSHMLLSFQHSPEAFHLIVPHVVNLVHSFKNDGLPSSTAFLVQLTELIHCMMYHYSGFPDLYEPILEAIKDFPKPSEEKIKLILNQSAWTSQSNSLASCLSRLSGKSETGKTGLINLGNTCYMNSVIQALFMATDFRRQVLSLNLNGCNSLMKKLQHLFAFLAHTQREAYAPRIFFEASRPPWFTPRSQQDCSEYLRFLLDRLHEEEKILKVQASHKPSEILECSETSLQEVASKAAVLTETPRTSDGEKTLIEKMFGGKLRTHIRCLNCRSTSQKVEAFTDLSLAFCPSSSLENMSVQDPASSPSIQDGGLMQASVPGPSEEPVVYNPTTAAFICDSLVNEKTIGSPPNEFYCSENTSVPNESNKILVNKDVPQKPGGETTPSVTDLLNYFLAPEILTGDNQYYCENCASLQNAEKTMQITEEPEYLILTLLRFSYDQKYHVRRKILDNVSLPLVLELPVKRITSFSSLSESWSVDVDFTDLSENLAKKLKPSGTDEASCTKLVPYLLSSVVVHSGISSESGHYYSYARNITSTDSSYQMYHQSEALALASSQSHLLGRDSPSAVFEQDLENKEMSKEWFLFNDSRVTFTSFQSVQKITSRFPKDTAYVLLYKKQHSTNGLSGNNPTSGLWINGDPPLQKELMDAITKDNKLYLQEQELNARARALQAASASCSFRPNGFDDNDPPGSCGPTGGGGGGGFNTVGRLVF
In short: as §1

USP39 = target: T3, USP39 (UniProt Q53GS9)
T3 sequence (whole entry): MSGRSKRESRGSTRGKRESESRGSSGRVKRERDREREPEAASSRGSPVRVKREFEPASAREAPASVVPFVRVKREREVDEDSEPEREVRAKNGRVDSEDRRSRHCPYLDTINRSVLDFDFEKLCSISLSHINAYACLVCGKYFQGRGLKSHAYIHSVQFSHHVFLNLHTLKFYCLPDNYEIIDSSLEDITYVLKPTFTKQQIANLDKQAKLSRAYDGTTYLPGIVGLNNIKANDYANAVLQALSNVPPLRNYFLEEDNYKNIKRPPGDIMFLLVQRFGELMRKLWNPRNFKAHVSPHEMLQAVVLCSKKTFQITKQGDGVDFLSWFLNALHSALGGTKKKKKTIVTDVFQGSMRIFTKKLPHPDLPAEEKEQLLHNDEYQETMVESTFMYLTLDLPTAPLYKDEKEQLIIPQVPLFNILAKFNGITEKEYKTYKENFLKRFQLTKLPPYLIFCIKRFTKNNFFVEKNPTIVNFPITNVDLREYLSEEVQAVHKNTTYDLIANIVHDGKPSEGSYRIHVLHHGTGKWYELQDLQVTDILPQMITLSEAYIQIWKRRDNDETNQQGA
In short: as §1

USP4 = target: T4, USP4 (UniProt Q13107)
T4 sequence (whole entry): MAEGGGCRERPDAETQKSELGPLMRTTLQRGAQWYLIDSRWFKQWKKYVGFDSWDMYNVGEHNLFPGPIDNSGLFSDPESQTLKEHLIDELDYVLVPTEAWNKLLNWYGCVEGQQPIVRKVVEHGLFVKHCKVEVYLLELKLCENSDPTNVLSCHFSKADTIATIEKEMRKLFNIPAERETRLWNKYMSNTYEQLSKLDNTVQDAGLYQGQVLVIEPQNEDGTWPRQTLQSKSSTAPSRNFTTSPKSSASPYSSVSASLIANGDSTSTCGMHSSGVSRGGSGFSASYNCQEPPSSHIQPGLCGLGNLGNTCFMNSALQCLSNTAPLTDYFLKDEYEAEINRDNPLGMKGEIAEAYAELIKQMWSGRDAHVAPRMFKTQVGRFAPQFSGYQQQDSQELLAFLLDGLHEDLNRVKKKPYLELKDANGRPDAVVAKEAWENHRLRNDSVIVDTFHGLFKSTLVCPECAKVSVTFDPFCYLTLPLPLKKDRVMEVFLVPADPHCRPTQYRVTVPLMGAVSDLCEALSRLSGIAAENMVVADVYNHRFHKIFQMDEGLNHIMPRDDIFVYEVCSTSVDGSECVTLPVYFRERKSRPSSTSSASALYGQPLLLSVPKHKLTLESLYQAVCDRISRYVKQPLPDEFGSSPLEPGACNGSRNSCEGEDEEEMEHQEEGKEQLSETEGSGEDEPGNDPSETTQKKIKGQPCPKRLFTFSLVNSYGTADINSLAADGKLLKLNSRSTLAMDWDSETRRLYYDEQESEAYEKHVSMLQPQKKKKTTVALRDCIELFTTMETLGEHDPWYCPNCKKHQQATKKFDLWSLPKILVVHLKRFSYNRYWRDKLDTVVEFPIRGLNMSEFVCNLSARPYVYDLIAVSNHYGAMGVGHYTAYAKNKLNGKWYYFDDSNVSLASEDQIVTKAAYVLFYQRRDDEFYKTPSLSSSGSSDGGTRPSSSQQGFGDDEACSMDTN
In short: as §1

Measured: log2 ratio of Biotin-Ahx-Ub-VS probe labelling

Cl.O=C(CCl)N1CCC(Cc2nccs2)C1 (stereo not given)
inactive: USP34 0.132 | USP36 -0.0197 | USP38 0.0569 | USP39 0.0712 | USP4 -0.165
